SARS PLP yeast – qHTS of Yeast-based Assay for SARS-CoV PLP; S. cerevisiae expressing SARS-CoV PLpro, growth rescue; Potency, µM (doses to about 32.9 µM), inactives show at the highest dose activity, positive = growth rescue, most hits filed as activators; 330,000 compounds, 0.19% hits; AID 485353, 2010; calls by dose curve; also: 0% is about no effect; nearly all actives have a fitted effect of over 55% in size
Pf growth 96h – Primary qHTS for delayed death inhibitors of the malarial parasite plastid, 96 hour incubation | P. falciparum luciferase reporter growth, 96 h | Potency, µM (titrated, usually from 28.7 µM), inactives show top-dose activity change, negative = inhibition, most hits filed as inhibitors | 320,000 compounds, 6.9% hits; also: % is scaled to controls: 0 for no effect and ±100 for the full control effect
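Readout is luminescence from an integrated firefly luciferase in P. falciparum. Red cells, 2% hematocrit and 0.05% parasitemia final, were cultured with compound through two parasite generations (96 hours) at 37 C, 5% CO2.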
AMA1 RON2 block – qHTS for Inhibitors of AMA1-RON; Towards Development of Antimalarial Drug Lead: Primary Screen; Plasmodium falciparum AMA1 (3D7) - RON2 peptide interaction; AlphaScreen AMA1-biotinylated RON2 peptide binding; Potency, µM (titrated, usually from 58.2 µM), for the others: top-dose activity change, negative = inhibition, hits mostly inhibitors; 360,000 compounds, 0.2% hits; AID 720542, 2013;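 also: 0% = vehicle wells and -100% = peptide control; nearly all actives have a fitted effect of over 45% in size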
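AMA1 (3D7) with his tag at 25 nM final met compounds first, then biotinylated RON2 peptide at 25 nM; detection used donor plus acceptor beads, 10 µg/mL apiece, read by AlphaScreen after 30 min at room temperature.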
Pf growth 48h – Primary qHTS for delayed death inhibitors of the malarial parasite plastid, 48 hour incubation. 310,000 compounds, 5.9% hits. P. falciparum luciferase growth in erythrocytes, 48 h. Potency, µM (titrated, usually from 28.7 µM), without a hit: at the highest dose activity change, negative = inhibition, actives largely listed as inhibitors. AID 504832, 2011; also: % is scaled to controls: 0 for no effect and ±100 for the full control effect
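A one-generation exposure of luciferase-tagged malaria parasites in RPMI 1640/Albumax erythrocyte culture, 37 C and 5% CO2. Inhibition is inferred from decreased luminescence after adding detection reagent.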
* = called active by the depositor; ? = inconclusive; nt = no result given; [ ] = another dose, or the depositor's remark. Shown are actives, neighbours in structure and some others; about 9.4% of the full set was active somewhere. Unless noted, calls follow the shape of the dose curve; as a rule, active = well fitted curve in the direction sought with a large enough effect; inconclusive = small, poorly fitted or top-dose-only effect, or another doubt; inactive = no such curve, though single readings can be large; an effect the other way counts as inactive or inconclusive. Potency is read from the fitted curve at half-maximal effect.

SMILES	SARS PLP yeast	Pf growth 96h	AMA1 RON2 block	Pf growth 48h
COc1cc(CN(C2CCCCC2)S(=O)(=O)c2ccc(S(=O)(=O)N(C)C3CCCCC3)cc2)cc(OC)c1OC	1%	8.3µM*	-11%	?
COc1ccc(Nc2cc(C)nc(N)n2)cc1	1%	?	10%	?
Fc1ccccc1-c1csc(-c2cccnc2)n1	-2%	78%	6%	116%
CC1CCCCC1NC(=O)CCCn1c(=S)[nH]c2ccccc2c1=O (configuration not stated)	-7%	15µM*	34%	?
CCC1(c2ccc(F)cc2)NC(=O)N(CC(=O)N2CCc3ccccc32)C1=O (configuration not stated)	8%	10µM*	-2%	12µM*
N#Cc1ccccc1S(=O)(=O)N1CCN(CC(=O)NCC2(N3CCOCC3)CCCCC2)CC1	2%	10µM*	21%	?
CC1=CC(C)(C)Nc2ccc(C)cc21	6%	?	-9%	?
NC(=S)c1cn(C2OC(CO)C(O)C2O)c2ncnc(N)c12 (configuration not stated)	-2%	4.1µM*	-8%	1.3µM*
Cc1ccc(O)c(N=Nc2ccc(S(=O)(=O)N3CCOCC3)cc2)c1	0%	?	-20%	5.2µM*
COCCNC(=O)C(OC(=O)c1ccco1)c1ccccc1OC (configuration not stated)	9%	33%	4%	8%
CCN(CC(=O)NCc1ccc(Cl)cc1)C(=O)CSCC(=O)Nc1ccc(OC)cc1	-6%	-1%	50%	?
COc1cccc(C(C(=O)NC2CCCCC2)N(C(=O)c2ccccn2)c2cccnc2)c1 (configuration not stated)	0%	1.7µM*	-1%	-2%
CCCCCCCCC(=O)Nc1cc(C)ccc1OC	-26%	?	24%	10µM*
O=C1CSc2ccc(S(=O)(=O)N3CCN(c4ccccc4)CC3)cc2N1	1%	14%	-3%	-26%
c1ccc2c(-c3c[nH]c4ccccc34)c3ccccc3nc2c1	-31%	3.7µM*	8%	?
CN(Cc1ccccc1)C(=O)C1CCCN1S(=O)(=O)c1ccc2c(c1)n(C)c(=O)c(=O)n2C (configuration not stated)	-1%	5%	1%	-21%
CSCC[C@H](NC(=O)OC(C)(C)C)C(=O)N1CCC(C(=O)N[C@@H](C)C(=O)O)CC1	-3%	?	-3%	0%
COc1cccc(C(=O)/C=C/Nc2ccc(S(=O)(=O)Nc3cc(OC)nc(OC)n3)cc2)c1	nt	20%	0%	0%
Cc1ccc(C2Nc3ccccc3C(=O)N2Cc2ccco2)cc1 (configuration not stated)	3%	15µM*	-10%	?
CCOc1ccc(C(C(=O)NC2CCCCC2)N(C(=O)c2ccccn2)c2cccnc2)cc1 (configuration not stated)	0%	15µM*	1%	10µM*
Cc1sc2nc(SC(C)C)nc(N)c2c1C	8%	nt	10%	-17%
Cc1cc(NS(=O)(=O)c2ccc(NC(=O)c3ccccc3C)cc2)no1	1%	31%	5%	0%
Cc1ccc(NS(=O)(=O)c2ccc(C)c(NC(=O)c3ccc(S(=O)(=O)N4CCCCCC4)cc3)c2)c(C)c1	nt	nt	-9%	nt
Cc1ccc(CNC(=O)c2sccc2-n2cccc2)cc1	-5%	nt	-5%	nt
Cn1c(SCC(=O)N2CCCCC2)nnc1-c1ccc(S(=O)(=O)N2CCOCC2)cc1	12%	13µM*	7%	-1%
SMILES	SARS PLP yeast	Pf growth 96h	AMA1 RON2 block	Pf growth 48h
CCN1CCN(S(=O)(=O)c2cccs2)CC1	5%[6.58 µM]	19%	2%	nt
COc1ccc(NC2=C(NCCO)C(=O)c3ccccc3C2=O)cc1	-12%	?	?	7.4µM*
Cc1nn(C)cc1C(C(=O)NC1CCCCC1)N(C(=O)c1cnccn1)c1ccc(Oc2ccccc2)cc1 (configuration not stated)	9%	-12%	-4%	5.9µM*
CCOc1ccccc1NC(=S)NC1CCCCC1	3%	0%	-2%	?
COC(=O)c1c(NC(=O)CCC(=O)O)sc(Cc2ccccc2)c1C	-2%	4%	-20%	12µM*
CCc1ccc(NC(=O)C2CCCN2c2nn3c(=O)cc(C)nc3s2)cc1 (configuration not stated)	0%	13µM*	0%	-3%
CCN1CCCC1CNC(=O)CSCc1nc(-c2ccccc2C)oc1C (configuration not stated)	-2%	-4%	17%	?
CCCCNc1nc2c(c(=O)n(Cc3ccccc3)c(=O)n2C)n1C	1%	143%	-1%	?
CCN(CC(=O)Nc1cccc(C(C)=O)c1)S(=O)(=O)c1ccc(OC)cc1	1%	nt	4%	4%
COc1ccc(S(=O)(=O)N2CCCCCC2)cc1NC(=O)Cc1ccccc1F	0%	?	3%	?
CCOCCCn1c(=NC(=O)c2cccs2)c(C#N)cc2c(=O)n3ccccc3nc21	1%	10µM*	7%	4.7µM*
Cc1ccccc1-n1c(SCC(=O)c2c(N)n(C)c(=O)n(C)c2=O)nc2sc3c(c2c1=O)CCCC3	16%	0.93µM*	-12%	3.7µM*
O=C(Cc1ccc(Cl)cc1)NCC(=O)N1CCCCCC1	-6%	12µM*	1%	?
Cc1c(NC(=O)c2ccc3c(c2)OCO3)cccc1-c1nc2ccccc2s1	?	31%	-3%	22%
CCOC(=O)c1sc(/S(C)=N\S(=O)(=O)c2cccc(Cl)c2)c2c1CCC=C2 (configuration not stated)	-1%	?	2%	?
Cc1ccc(-c2c(C(=O)N/N=C/c3ccc4c(c3)OCO4)nnn2-c2nonc2N)cc1	-5%	?	5%	?
O=C1SCC(c2ccccc2)=NN1Cc1ccccc1	-6%	?	40%	-6%
CCc1nnc2n1N=C(c1ccc([N+](=O)[O-])cc1)CS2	1%	2%	-13%	41%
O=C1CN(C(=O)CSc2nc3ccccc3c(=O)n2CC2CCCO2)c2ccccc2N1 (configuration not stated)	1%	?	1%	-21%
COc1ccc2[nH]c(C)c(CCN(Cc3cccs3)C(=S)Nc3cccc(F)c3)c2c1	-1%	0.74µM*	-8%	0.37µM*
CCCCCn1c2c(c(=N)c3ccccc31)CCC2	-3%	?	-12%	0.66µM*
O=C(Nc1ccc(Cl)cc1)N(Cc1nc2ccccc2c(=O)[nH]1)Cc1cccs1	-2%	3.3µM*	43%	15µM*
COc1ccc(CCNC(=O)c2c[nH]c3ccc(F)cc3c2=O)cc1OC	nt	0%	0%	12µM*

Source: PubChem
